Compound activity from PubChem.
HCV inhibitor: qHTS Assay for Inhibitors of Hepatitis C Virus (HCV). Huh7.5.1 HCVcc-Cre infection, luciferase reporter, 44 h. Potency, µM (series often up to 41.8 µM), inactives show at the highest dose activity change, negative = inhibition, most hits filed as inhibitors. 340,000 tested, 3.4% active. AID 651820, 2012; also: potency is read from the fitted curve at half-maximal effect; % is scaled to controls: 0 for no effect and ±100 for the full control effect
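Cells seeded at 1,000/well and cultured 4 h, then compounds added followed by HCVcc-Cre virus (~0.5 moi). After 44 h further culture, luciferase substrate was added, plates held 15 min at room temperature, and luminescence read for 15 sec.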
HCMV inh: qHTS Assay for inhibitors of the human cytomegalovirus (HCMV); HFF cells, HCMV-luciferase reporter, 72 h; stronger effect = lower value; activity change, negative = inhibition, % at 57.5 µM; AID 1259415, 2018; 410,000 tested, 4.5% active; in the data active = activity change below about -60%; inconclusive = no clear call, values can overlap the other calls; inactive = above about -39%; also: % is scaled to controls: 0 for no effect and ±100 for the full control effect
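Luciferase read-out from HCMV-luciferase-infected HFFs (MOI 1 PFU/cell) 72 h post infection at 37C; compounds added after 16 h cell attachment; activity normalized between buffer-only basal and Salinomycin (10uM) inhibitor controls.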
CHX counter: Cycloheximide Counterscreen for Small Molecule Inhibitors of Shiga Toxin; cell reporter, cycloheximide protein synthesis inhibition counterscreen; AID 2314, 2010; max response, %; 300,000 tested, 12% active; in the data active = max response mostly above about 13%, no sharp cut-off; inactive = mostly below about 14%; also: read at 38.3 µM for the half of the compounds with a filed dose; 0% is about no effect
Pf growth 48h: Primary qHTS for delayed death inhibitors of the malarial parasite plastid, 48 hour incubation. P. falciparum luciferase growth in erythrocytes, 48 h. Potency, µM (series often up to 28.7 µM), for inactives: at the highest dose activity change, negative = inhibition, usual class: inhibitors. 310,000 tested, 5.9% active. AID 504832, 2011; also: potency is read from the fitted curve at half-maximal effect; % is scaled to controls: 0 for no effect and ±100 for the full control effect
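Here the parasites carry a stable luciferase gene and grow inside erythrocytes in Albumax-based RPMI medium with compound for one erythrocytic cycle. Activity is scored as loss of luminescent signal.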
Shiga inhibitor: A qHTS for Small Molecule Inhibitors of Shiga Toxin; AID 2315, 2010; Vero cells, Shiga toxin protein synthesis inhibition reporter; 290,000 tested, 9.2% active; inhibition, % at 38.7 µM; in the data active = inhibition mostly above about 28%, no sharp cut-off; inactive = mostly below about 43%; also: 0% is about no effect
Pf growth 96h: Primary qHTS for delayed death inhibitors of the malarial parasite plastid, 96 hour incubation. Potency, µM (highest dose often 28.7 µM), inactives show at the top dose activity change, negative = inhibition, most hits filed as inhibitors. 320,000 tested, 6.9% active. P. falciparum luciferase reporter growth, 96 h; also: potency is read from the fitted curve at half-maximal effect; % is scaled to controls: 0 for no effect and ±100 for the full control effect
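Cell-based qHTS: luciferase-tagged P. falciparum in erythrocytes (2% hematocrit, 0.05% parasitemia final) incubated with compounds for 96 hours, 37 C, 5% CO2; luciferase detection reagent then added and luminescence measured.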
* hit, by the source's call; ? = inconclusive; . = no result given; ! = a repeat was not active; [ ] = another dose, or the depositor's remark. An excerpt weighted towards active compounds, which were near 21% of everything screened. Unless noted, calls follow the shape of the dose curve; as a rule, active = well fitted inhibition curve with a large enough effect; inconclusive = small, poorly fitted or top-dose-only effect, or another doubt; inactive = no such curve, though single readings can be large or run the other way.

SMILES | HCV inhibitor | HCMV inh | CHX counter | Pf growth 48h | Shiga inhibitor | Pf growth 96h
O=c1cc(-c2ccc(O)cc2)oc2cc(O)cc(O)c12 | ? | 43.8 | . | . | . | .
COc1ccc(-c2nc(CS(=O)CC(=O)NC3CCCC(C)C3C)c(C)o2)cc1OC (stereo unspecified) | -15.0% | ? | -9.8 | -13.6% | -11.7 | 11.7µM*
CCC(=O)N1CCc2cc(S(=O)(=O)NC(CC(C)C)C(=O)NCc3ccc(F)cc3)ccc21 (stereo unspecified) | . | -6.0 | . | . | . | .
C=C1CC2C(CCC3(C)C2CCC3(O)C(C)=O)C2(C)CCC(=O)C=C12 (stereo unspecified) | -12.2% | -79.0* | -2.9 | ? | -14.8 | 335.7%
C/C(=N\Nc1ccc(C(=O)O)cc1)c1nc2ccccc2n1C | 8.1% | . | 6.4 | 209.9% | -0.6 | ?
COc1ccc(CNC(=O)c2cc(=O)c3cc(C)c(C)cc3o2)cc1 | 0.3% | 19.6 | -2.9 | 0.9% | -3.0 | ?
O=C(CN1CCSC1=NCc1ccccc1)c1ccc(Cl)c(Cl)c1 | ? | ? | -1.9 | ? | -7.9 | 9.28µM*
O=C(Nc1c2c(nn1-c1ccc(Cl)cc1)CS(=O)(=O)C2)c1ccc(Br)cc1 | . | -75.9* | . | . | . | .
CC(C)OC(=O)c1ccccc1C(=O)c1ccc(N)c([N+](=O)[O-])c1 | -8.2% | 2.7 | -3.2 | ? | -7.2 | 71.0%
Cc1ccccc1NC(=S)N1CCC(NC(=O)c2ccco2)CC1 | 1.9% | -33.2 | 4.2 | 9.0% | -7.3 | 3.29µM*
COc1ccc(S(=O)(=O)n2nc(C)c(S(=O)(=O)N3CCC(C)CC3)c2C)cc1OC | . | 5.8 | . | . | . | .
Cc1cc(C)n(-c2ccc(C(=O)N3CC(C)OC(C)C3)cc2)n1 (stereo unspecified) | 19.8% | -23.6 | -7.5 | -1.8% | -8.3 | -9.5%
O=C(CC1OCC2CCCN2C1=O)Nc1ccc([N+](=O)[O-])cc1 (stereo unspecified) | -0.4% | 9.3 | 4.9 | 5.6% | 23.6 | 24.4%
CSc1ccc(S(=O)(=O)Nc2ccc3c4c(cccc24)CC3)cc1 | ? | -81.6* | -2.4 | ? | -5.9 | ?
O=C1CN(C(=O)/C=C/c2ccco2)c2ccccc2N1 | 5.5% | 43.8 | 7.9 | 0.0% | 21.8 | 12.8%
CN(CCCN1CCOCC1)Cc1cn(C)nc1-c1ccccc1F | 1.1% | 15.3 | -2.3 | 0.0% | -7.9 | 5.86µM*
Cc1cccc(C(=O)N2CCCC(c3nc(-c4ccc(C)o4)no3)C2)c1 (stereo unspecified) | -27.2% | 58.9 | 42.5* | 120.7% | 113.2* | 19.4%
Cc1sc2nc(COC(=O)c3cccc(S(=O)(=O)N(C)c4ccccc4)c3)[nH]c(=O)c2c1C | ? | -7.2 | -1.2 | ? | -5.7 | ?
Cc1ccc(Cn2nc(C)c(C(=O)N3CCN(S(=O)(=O)/C=C/c4ccccc4)CC3)c2C)cc1 | ? | -30.6 | . | 6.57µM* | . | 3.29µM*
COC(C(=O)Nc1ccnn1C1CCN(Cc2ccc(CO)o2)CC1)c1ccccc1 (stereo unspecified) | -16.2% | -5.2 | 11.1 | 24.5% | -3.9 | 39.7%
C/C(=N\NC(=O)COc1ccc(C(C)(C)C)cc1)c1ccc(N2CCOCC2)cc1 | -9.4% | 17.1 | 24.0* | 2.0% | -30.4 | ?
O=C(CCn1nnc2ccccc21)N1CCN(c2ccccc2)CC1 | 3.5% | 62.3 | 26.9 | 38.4% | 78.1* | -10.8%
CCN(CC)CCCNC(=O)Cc1csc2nc(-c3ccc(Cl)cc3)cn12 | . | -6.7 | . | . | . | .
COc1ccc(Cl)cc1NC(=O)c1cc(-c2ccco2)on1 | -26.6% | 24.5 | -3.8 | 35.9% | -6.1 | 308.5%
CCC(Oc1ccccc1)C(=O)Nc1ccc(O)c(-c2nc3cc(C)ccc3o2)c1 (stereo unspecified) | . | 24.1 | . | . | . | .
SMILES | HCV inhibitor | HCMV inh | CHX counter | Pf growth 48h | Shiga inhibitor | Pf growth 96h
COCc1ccc(C(=O)NC2CCCN(Cc3ccccc3F)C2)o1 (stereo unspecified) | 14.3% | -11.4 | -1.2 | -2.9% | -26.3 | ?
CCc1nc2ccc(C(=O)N3CCN(c4ccc(Cl)cc4)CC3)cc2nc1CC | ? | 9.3 | -1.1 | -9.8% | -2.3 | 5.22µM*
O=C(CCl)N1CCN(S(=O)(=O)c2ccc3ccccc3c2)CC1 | ? | -97.9* | -3.3 | ? | -3.0 | ?
CC(C)C[C@H](NC(=O)[C@H]1O[C@@H]1C(=O)O)C(=O)NCCCCN=C(N)N | . | . | -4.6 | . | -5.2 | .
CCC(=O)N1c2ccccc2CC1C(=O)NCc1ccc(N(C)C)cc1 (stereo unspecified) | . | 12.1 | . | . | . | .
COc1cc(NC(=O)c2cc(-c3cccc(OC)c3)n[nH]2)cc(OC)c1 | . | 31.8 | . | . | . | .
COC(=O)[C@@H](Cc1ccccc1)NC(=O)NCCc1ccc(OC)c(OC)c1 | 8.9% | -6.8 | 6.5 | 12.0% | 2.6 | 8.2%
CCCc1cc(C(=O)NCc2ccco2)no1 | 12.5% | 16.5 | 15.3* | . | 71.5* | 13.1µM*
COc1ccc(NC(=O)C2=CN3CCS(=O)(=O)N=C3C=C2)c(OC)c1 | 6.0% | 72.3 | . | -7.1% | . | 5.4%
COc1ncccc1-c1nnn(-c2ccccc2)n1 | -5.6% | 105.7 | 42.6* | 152.5% | 54.6* | 202.8%
CCn1cc(C(=O)NCCN(C)CCc2ccccc2)c(=O)c2cc(S(=O)(=O)N(C)C)ccc21 | ? | -2.5 | 4.1 | ? | 9.2 | ?
CCCCn1c(-c2ccc(Cl)c(Cl)c2)nc2cc3[nH]c(=O)c(C(C)C)nc3cc21 | -14.4% | 0.3 | -0.5 | ? | 1.8 | 4.65µM*
CCOc1ccc(OCC)c(NC(=O)CSc2nc3ccccc3c(=O)n2C)c1 | ? | -70.4* | 0.8 | -12.0% | -1.9 | ?
C/C(=N\NS(=O)(=O)c1ccc([N+](=O)[O-])cc1)c1ccc2c(c1)OCO2 | 22.6% | 15.9 | 7.3 | 40.3% | -8.0 | 5.86µM*
Clc1nc2ccccc2cc1-c1nnn(-c2ccccc2)n1 | 5.8% | 10.4 | 45.7* | 270.1% | 58.7* | 439.4%
O=C(CS(=O)(=O)c1ccccc1)Nc1nc2ccccc2s1 | 8.1% | 134.2 | 25.2* | 40.3% | 22.5 | -6.1%
Cc1nn(-c2ccccc2)c(C)c1NC(=O)COC(=O)c1ccc(Cl)c(S(N)(=O)=O)c1 | 24.2% | -23.8 | . | 3.3% | . | 3.0%
COc1cccc(N2CC(O)=C(c3nc4ccccc4c(=O)[nH]3)C2=N)c1 | ? | . | -2.6 | ? | 1.7 | ?
Cn1c(SCC(=O)O)nnc1-c1cccc(NC(=O)c2cccc3ccccc23)c1 | 4.4% | 0.0 | 0.8 | 21.8% | -16.5 | -17.3%
